# Data published in PubChem BioAssay (EPA / NIEHS).
# Activity calls are given as the source filed them. The calls were made as follows: active = hit-call score of the fitted dose curve at least 0.9, where 1 is the maximum; inactive = score below 0.9.
# How the values were obtained:
# Conditions in all cases: mRNA level, 48 h; actives raise or lower the signal
# [1] = read-out: CFLAR gene, CFLAR (gene 8837); test: LTEA_HepaRG_CFLAR: Life Technologies and Expression Analysis (LTEA) Assay for CFLAR gene using HepaRG (AID 2283455)
# How it was run: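 Differentiated HepaRG cells in serum-free induction medium were exposed 48 h in duplicate to eight half-log concentrations up to 100 uM in 0.5% DMSO; mRNA measured by TaqMan qRT-PCR, normalized to ACTB, GAPDH, POLR2A; bidirectional fitting versus DMSO.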
# [2] = read-out: Forkhead box O1 (FOXO1), FOXO1 (gene 2308); test: LTEA_HepaRG_FOXO1: Life Technologies and Expression Analysis (LTEA) Assay for Forkhead box O1 (FOXO1) using HepaRG (AID 2283456)
# How it was run: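 Differentiated HepaRG cells, in serum-free induction medium with 0.5% DMSO, exposed 48 h in duplicate to 8-point half-log series from 100 uM. FOXO1 mRNA measured by TaqMan qRT-PCR, normalized to ACTB, GAPDH, POLR2A; bidirectional fit versus DMSO.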
# [3] = read-out: growth arrest and DNA damage 45 (GADD45A), GADD45A (gene 1647); test: LTEA_HepaRG_GADD45A: Life Technologies and Expression Analysis (LTEA) Assay for growth arrest and DNA damage 45 (GADD45A) using HepaRG (AID 2283458)
# How it was run: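 Differentiated HepaRG cells were exposed in duplicate for 48 h in serum-free induction medium to 8-point half-log concentrations up to 100 uM in 0.5% DMSO. GADD45A mRNA was measured by TaqMan qRT-PCR, normalized to ACTB, GAPDH and POLR2A, with bidirectional fitting versus DMSO.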
# [4] = read-out: Forkhead box O3 (FOXO3), FOXO3 (gene 2309); test: LTEA_HepaRG_FOXO3: Life Technologies and Expression Analysis (LTEA) Assay for Forkhead box O3 (FOXO3) using HepaRG (AID 2283459)
# How it was run: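 Differentiated human HepaRG cells, 48 h post-plating, exposed in duplicate for 48 h in serum-free induction medium; 8-point half-log series from 100 uM in 0.5% DMSO. FOXO3 mRNA by TaqMan qRT-PCR, normalized to ACTB/GAPDH/POLR2A; bidirectional fit versus DMSO.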
# [5] = read-out: ABC Transporter (ABCB1), ABCB1 (gene 5243); test: LTEA_HepaRG_ABCB1: Life Technologies and Expression Analysis (LTEA) Assay for ABC Transporter (ABCB1) using HepaRG (AID 2283460)
# How it was run: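 HepaRG cells exposed in duplicate for 48 h in serum-free induction medium to eight half-log concentrations up to 100 uM in 0.5% DMSO. ABCB1 mRNA quantified by qRT-PCR, normalised to ACTB, GAPDH and POLR2A; fitted bidirectionally versus DMSO.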
# [6] = read-out: growth arrest and DNA damage 45 (GADD45B), GADD45B (gene 4616); test: LTEA_HepaRG_GADD45B: Life Technologies and Expression Analysis (LTEA) Assay for growth arrest and DNA damage 45 (GADD45B) using HepaRG (AID 2283461)
# How it was run: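 Human HepaRG monolayers receive chemicals for 48 h at eight half-log concentrations, highest 100 uM, in 0.5% DMSO. Expression is measured by TaqMan qRT-PCR and normalized to ACTB, GAPDH and POLR2A.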
# [7] = read-out: ABC Transporter (ABCC3), ABCC3 (gene 8714); test: LTEA_HepaRG_ABCC3: Life Technologies and Expression Analysis (LTEA) Assay for ABC Transporter (ABCC3) using HepaRG (AID 2283462)
# How it was run: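 Transcriptional change of ABCC3 in HepaRG after 48 h treatment, determined by qRT-PCR normalized to endogenous controls. Concentrations spanned eight half-log steps to 100 uM in 0.5% DMSO.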
# [8] = read-out: ABC Transporter (ABCB11), ABCB11 (gene 8647); test: LTEA_HepaRG_ABCB11: Life Technologies and Expression Analysis (LTEA) Assay for ABC Transporter (ABCB11) using HepaRG (AID 2283463)
# How it was run: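 Differentiated human HepaRG cells in serum-free induction medium, dosed in duplicate for 48 h. Eight-point half-log series from 100 uM in 0.5% DMSO; ABCB11 mRNA by qRT-PCR, normalized to ACTB, GAPDH, POLR2A, fitted bidirectionally versus DMSO.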
# [9] = read-out: ABC Transporter (ABCC2), ABCC2 (gene 1244); test: LTEA_HepaRG_ABCC2: Life Technologies and Expression Analysis (LTEA) Assay for ABC Transporter (ABCC2) using HepaRG (AID 2283464)
# How it was run: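 After plating and 48 h culture, HepaRG medium is replaced with serum-free induction medium and chemicals are added (8 concentrations, max 100 uM, 0.5% DMSO) for 48 h. Total RNA then undergoes qRT-PCR for ABCC2 with housekeeping normalization.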
# [10] = read-out: ATP-citrate lyase (ACLY), ACLY (gene 47); test: LTEA_HepaRG_ACLY: Life Technologies and Expression Analysis (LTEA) Assay for ATP-citrate lyase (ACLY) using HepaRG (AID 2283466)
# How it was run: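 Differentiated HepaRG cells exposed 48 h in serum-free induction medium to eight half-log concentrations up to 100 uM in 0.5% DMSO, duplicates. Transcript measured by Fluidigm TaqMan qRT-PCR, normalized to ACTB, GAPDH, POLR2A; bidirectional fit versus DMSO.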
# [11] = read-out: Peroxisomal acyl-coenzyme A oxidase 1 (ACOX1) gene, ACOX1 (gene 51); test: LTEA_HepaRG_ACOX1: Life Technologies and Expression Analysis (LTEA) Assay for Peroxisomal acyl-coenzyme A oxidase 1 (ACOX1) gene using HepaRG (AID 2283467)
# How it was run: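 HepaRG cells, plated 48 h then switched to serum-free induction medium, were exposed in duplicate for 48 h to 8-point half-log concentrations up to 100 uM in 0.5% DMSO. ACOX1 mRNA was measured by qRT-PCR, normalized to ACTB/GAPDH/POLR2A, and fitted bidirectionally versus DMSO.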
# [12] = read-out: Alkaline Phosphatase, Placental (ALPP) gene, ALPP (gene 250); test: LTEA_HepaRG_ALPP: Life Technologies and Expression Analysis (LTEA) Assay for Alkaline Phosphatase, Placental (ALPP) gene using HepaRG (AID 2283468)
# How it was run: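 Using human liver HepaRG cells, chemicals are tested in duplicate over 48 h at half-log concentrations topping at 100 uM; phenobarbital 1 mM serves as induction control. ALPP mRNA change by qRT-PCR, bidirectional fit against vehicle.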
# [13] = read-out: Bcl-2 (BAD) gene, BAD (gene 572); test: LTEA_HepaRG_BAD: Life Technologies and Expression Analysis (LTEA) Assay for Bcl-2 (BAD) gene using HepaRG (AID 2283469)
# How it was run: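 Differentiated HepaRG cells were exposed in duplicate in 0.5% DMSO for 48 h to eight-point half-log concentrations up to 100 uM. BAD mRNA was measured by Fluidigm TaqMan qRT-PCR, normalized to ACTB, GAPDH and POLR2A, and fitted bidirectionally against DMSO.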
# [14] = read-out: Bcl-2 (BAX) gene, BAX (gene 581); test: LTEA_HepaRG_BAX: Life Technologies and Expression Analysis (LTEA) Assay for Bcl-2 (BAX) gene using HepaRG (AID 2283470)
# How it was run: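 Differentiated human HepaRG cells, plated 48 h then switched to serum-free induction medium, were exposed 48 h to 8 half-log concentrations up to 100 uM in 0.5% DMSO; BAX mRNA measured by qRT-PCR, normalized to ACTB, GAPDH, POLR2A.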
# [15] = read-out: adenosine kinase (ADK) gene, ADK (gene 132); test: LTEA_HepaRG_ADK: Life Technologies and Expression Analysis (LTEA) Assay for adenosine kinase (ADK) gene using HepaRG (AID 2283471)
# How it was run: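 Read-out is ADK transcript level measured by qRT-PCR and normalised to three housekeeping genes. Cells are human HepaRG, dosed for 48 h at up to 100 uM in 0.5% DMSO. Gain or loss of signal is fitted against DMSO controls.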
# [16] = read-out: Alpha-fetoprotein (AFP) gene, AFP (gene 174); test: LTEA_HepaRG_AFP: Life Technologies and Expression Analysis (LTEA) Assay for Alpha-fetoprotein (AFP) gene using HepaRG (AID 2283472)
# How it was run: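 Human HepaRG cells plated 48 h, then switched to serum-free induction medium and exposed in duplicate for 48 h to 8-point half-log series from 100 uM in 0.5% DMSO. AFP mRNA by qRT-PCR, normalized to ACTB, GAPDH, POLR2A; bidirectional fit versus DMSO.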
# BCL2L11 (gene 10018) = test: LTEA_HepaRG_BCL2L11: Life Technologies and Expression Analysis (LTEA) Assay for Bcl-2 (BCL2L11) gene using HepaRG (AID 2283473)
# How it was run: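 Human hepatic HepaRG cultures are treated 48 h with test chemicals (maximum 100 uM, 0.5% DMSO vehicle). Expression of BCL2L11 is measured by qRT-PCR against ACTB, GAPDH and POLR2A, with activity in either direction scored relative to vehicle.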
# [17] = read-out: Apolipoprotein A-V (APOA5) gene, APOA5 (gene 116519); test: LTEA_HepaRG_APOA5: Life Technologies and Expression Analysis (LTEA) Assay for Apolipoprotein A-V (APOA5) gene using HepaRG (AID 2283474)
# How it was run: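 Concentration-response of APOA5 expression in HepaRG: eight half-log doses to 100 uM, 48 h, qRT-PCR normalized to ACTB/GAPDH/POLR2A, bidirectional fitting with 0.5% DMSO as baseline.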
# [18] = read-out: Broad substrate specificity ATP-binding cassette transporter ABCG2 (Homo sapiens) (UniProt Q9UNQ0); test: LTEA_HepaRG_ABCG2: Life Technologies and Expression Analysis (LTEA) Assay for ABC Transporter (ABCG2) using HepaRG (AID 2283465)
# How it was run: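 Differentiated HepaRG cells were exposed for 48 h in serum-free induction medium to 8 half-log concentrations, top 100 uM, in 0.5% DMSO. ABCG2 mRNA was measured by qRT-PCR, normalized to ACTB, GAPDH and POLR2A, with bidirectional fitting versus DMSO.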
# Broad substrate specificity ATP-binding cassette transporter ABCG2 (Homo sapiens), sequence (Q9UNQ0 whole entry, looked up): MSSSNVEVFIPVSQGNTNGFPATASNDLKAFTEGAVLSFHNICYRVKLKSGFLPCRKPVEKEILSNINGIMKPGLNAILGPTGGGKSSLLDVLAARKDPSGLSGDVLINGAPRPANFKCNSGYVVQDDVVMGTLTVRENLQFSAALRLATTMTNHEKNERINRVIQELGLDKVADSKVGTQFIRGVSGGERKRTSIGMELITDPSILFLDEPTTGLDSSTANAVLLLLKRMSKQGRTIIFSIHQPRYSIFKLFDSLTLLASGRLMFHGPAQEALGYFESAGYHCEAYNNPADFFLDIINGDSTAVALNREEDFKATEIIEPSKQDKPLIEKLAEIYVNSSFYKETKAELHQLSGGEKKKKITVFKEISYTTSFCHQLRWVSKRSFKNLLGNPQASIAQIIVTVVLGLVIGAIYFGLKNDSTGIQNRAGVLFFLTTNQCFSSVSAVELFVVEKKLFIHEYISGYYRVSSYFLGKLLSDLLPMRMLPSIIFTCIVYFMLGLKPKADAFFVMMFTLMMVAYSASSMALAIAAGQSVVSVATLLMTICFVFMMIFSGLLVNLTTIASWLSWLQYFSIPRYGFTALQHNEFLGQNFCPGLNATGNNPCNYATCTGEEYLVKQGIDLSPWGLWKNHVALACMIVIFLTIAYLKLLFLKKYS
smiles,measurement,setting,value
Nn1cnnc1,outcome,[1],inactive
same,outcome,[2],inactive
same,outcome,[3],inactive
same,outcome,[4],inactive
same,outcome,[5],inactive
same,outcome,[6],inactive
same,outcome,[7],inactive
same,outcome,[8],inactive
same,outcome,[9],inactive
same,outcome,[10],inactive
same,outcome,[11],inactive
same,outcome,[12],inactive
same,outcome,[13],inactive
same,outcome,[14],inactive
same,outcome,[15],inactive
same,outcome,[16],inactive
same,outcome,BCL2L11 (gene 10018),inactive
same,outcome,[17],inactive
Cc1cc(-c2ccc(N)c(C)c2)ccc1N,outcome,[1],inactive
same,outcome,[2],inactive
same,outcome,[3],inactive
same,AC50,[4],18 µM (active)
same,outcome,[5],inactive
same,AC50,[6],50 µM (active)
same,outcome,[7],inactive
same,outcome,[9],inactive
same,outcome,[18],inactive
same,outcome,[10],inactive
same,outcome,[11],inactive
same,outcome,[12],inactive
same,AC50,[16],34 µM (active)
same,outcome,BCL2L11 (gene 10018),inactive
same,outcome,[17],inactive
CC#Cc1cc(C)nc(Nc2ccccc2)n1,outcome,[1],inactive
same,outcome,[2],inactive
same,outcome,[3],inactive
same,AC50,[4],7.38 µM (active)
same,outcome,[5],inactive
same,AC50,[6],19.2 µM (active)
same,outcome,[7],inactive
same,AC50,[8],9.09 µM (active)
same,outcome,[9],inactive
same,outcome,[10],inactive
same,outcome,[11],inactive
same,AC50,[12],50 µM (active)
same,outcome,[13],inactive
same,AC50,[16],26.4 µM (active)
same,AC50,BCL2L11 (gene 10018),13 µM (active)
same,outcome,[17],inactive
CCCN(CCC)N=O,outcome,[1],inactive
same,outcome,[2],inactive
same,outcome,[3],inactive
same,outcome,[4],inactive
same,outcome,[6],inactive
same,outcome,[7],inactive
same,outcome,[8],inactive
same,outcome,[9],inactive
same,outcome,[10],inactive
same,outcome,[11],inactive
same,outcome,[12],inactive
same,outcome,[14],inactive
same,outcome,[16],inactive
same,outcome,BCL2L11 (gene 10018),inactive
same,outcome,[17],inactive
